# The list is not random: actives were taken first. Their share in the collection is about 6%.
# Chronic BCR inh = blocks chronic active B-cell receptor signaling; ABC-DLBCL IkBa-CBG/CBR reporter, luminescence ratio, 4 h; Potency, µM (top dose mostly 46.1 µM), without a hit: at the top dose activity change, negative = inhibition, actives largely listed as inhibitors; 340,000 compounds, 0.05% hits; active = well fitted inhibition curve with a large enough effect in the signal ratio, with a control signal flat, not every such curve was filed as active; inconclusive = small, poorly fitted or top-dose-only effect, or effect the other way, or a change in a side signal; the % refers to the signal ratio;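 also: potency is read from the fitted curve at half-maximal effect; plate controls were basal doxycycline-induced cells for no effect and cells given 10 µM MG132 for full effect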
#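 Concentration-response series (up to 46 uM) were applied to TMD8 dual-reporter cells for 4 h at 37C with doxycycline. Green/red ratio, after filter-overlap correction, defined %Activity; red signal alone was normalised to basal cells and zero luminescence.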
# D1 antagonist = human D1 dopamine receptor antagonism. 360,000 compounds, 3.2% hits. P21728. HEK293 TREx D1 cells, calcium flux, dopamine EC80; hits give low values. activity change, negative = inhibition, % at 10 µM. AID 504652; in the data active = activity change below about -30%; also: % is scaled to controls: 0 for no effect and ±100 for the full control effect
# Target sequence (P21728 whole entry, looked up): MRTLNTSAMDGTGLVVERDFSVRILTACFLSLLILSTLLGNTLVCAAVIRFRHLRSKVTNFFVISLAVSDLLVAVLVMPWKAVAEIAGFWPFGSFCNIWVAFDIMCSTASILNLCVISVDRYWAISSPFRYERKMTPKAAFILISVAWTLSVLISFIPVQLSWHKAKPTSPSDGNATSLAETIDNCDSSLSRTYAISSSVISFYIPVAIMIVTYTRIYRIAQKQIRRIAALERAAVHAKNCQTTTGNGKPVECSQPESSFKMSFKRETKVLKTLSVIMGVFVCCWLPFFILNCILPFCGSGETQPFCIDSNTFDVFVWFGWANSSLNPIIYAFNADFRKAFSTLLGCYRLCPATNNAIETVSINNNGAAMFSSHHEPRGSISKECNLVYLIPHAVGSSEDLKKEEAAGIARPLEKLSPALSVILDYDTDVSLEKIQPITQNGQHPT
#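 Calcium flux readout: force-coupled, inducible Hek293 Trex D1 line, cells induced overnight at 30 C with tetracycline, dye-loaded 30–90 min at RT. Antagonism scored against EC80 dopamine challenge given 180 s after compound.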
# D1 potentiator = enhances dopamine response at the human D1 receptor; 360,000 compounds, 0.036% hits; AID 504651; potentiation, % at 10 µM; P21728; HEK293 TREx D1 cells, calcium flux, dopamine EC20 potentiation; in the data active = potentiation above about 30%; also: 0% is about no effect
# D1 agonist = human D1 receptor agonism. AID 504660. 360,000 compounds, 1% hits. P21728. activation, % at 2 µM. HEK293 T-REx D1 cells, calcium flux, agonist mode; in the data active = activation above about 30%; also: 0% is about no effect
#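 Agonism was scored from calcium flux recorded over 180 s (1 read/s) after pintool compound addition, following a 10-cycle baseline. Cells were inducible force-coupled HEK293 TREx D1, plated overnight at 30 C and loaded with no-wash calcium dye.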
# D3 ag = agonists of human D3 dopamine receptor | P35462 | D3R DiscoveRx beta-arrestin cells, luminescence, 90 min | max activation, % | 410,000 compounds, 0.58% hits | AID 652048; in the data active = max activation above about 30%; also: 0% is about no effect
#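 Agonist-mode cell screen: cells plated at 1500/well and incubated overnight at 37 °C, then exposed to library compounds for 90 min at 37 °C. Detection reagent was added for 30–60 min at room temperature, and luminescence was read.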
# D3 antag = antagonists of human D3 dopamine receptor; AID 652054; 360,000 compounds, 2.5% hits; max response, negative = inhibition, %; D3R cells, DiscoveRx beta-arrestin luminescence, antagonist mode; hits give low values; P35462; in the data active = max response below about -50%; inconclusive = no clear call, values can overlap the other calls; also: % is scaled to controls: 0 for no effect and ±100 for the full control effect
#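 Cells expressing the human receptor were seeded at 1500 cells/well, incubated overnight at 37 degrees C in 5% CO2, then exposed to library compounds with dopamine controls for 90 minutes at 37 degrees C before luminescent detection.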
# * marks the source's active call; other numbers are inactive results; ? = inconclusive; · = not tested or not shown.
SMILES,Chronic BCR inh,D1 antagonist,D1 potentiator,D1 agonist,D3 ag,D3 antag
CCN1CCN(c2oc(-c3ccccc3C)nc2S(=O)(=O)c2ccccc2)CC1,?,1.2,-7.2,10.4,-35.8,-83.5*
CCSC1=C(C#N)C(c2ccc(F)cc2)CC(=O)N1 (stereo not given),-1.1%,-32.4*,-5.8,1.4,-2.4,-8.2
COc1ccc(C(=O)Nc2cccc(OCc3cc(=O)n4c5c(sc4n3)CCCC5)c2)cc1,·,-30.2*,0.1,0.3,0.6,·
CC(C)CCN(C(=O)Nc1ccc(Cl)c(Cl)c1)C1CCN(C(C)C)CC1,-7.1%,-1.9,-1.1,16.1,-33.9,·
CC(=O)Nc1ccc(Nc2nc(C)c([N+](=O)[O-])c(N(C)c3ccccc3)n2)cc1,4.6%,-31.8*,-11.3,5.9,-3.5,6.4
CC(=O)Nc1ccc(CN2CCN(c3cccc(C(F)(F)F)c3)CC2)cc1,-7.9%,0.7,-1.4,0.9,-58.6,-92.1*
Cc1cc(C)cc(N(C(=O)c2nsc(Cl)c2Cl)C(C(=O)NC2CCCC2)c2ccc(O)cc2)c1 (stereo not given),4.7%,5.4,-5.0,0.6,-19.6,-11.5
C[C@@H]1CN([C@@H](C)CO)S(=O)(=O)c2ccc(Br)cc2O[C@@H]1CN(C)C(=O)NC1CCCCC1,·,·,·,·,-9.8,-15.1
COc1cc(CNc2ccc3[nH]c(=O)[nH]c3c2)cc(Cl)c1OCc1ccc(F)cc1,·,0.9,3.8,-1.5,4.1,·
CCOC(=O)CCCN1C(=O)CCn2nc(-c3cn(C)c4ccccc34)cc21,·,-39.8*,3.0,-0.3,1.5,·
NC(=O)c1cc(Cl)cn(-c2ccccc2)c1=O,?,-47.8*,·,1.6,-2.9,-1.3
COc1ccc(CN2CCN(C(=O)c3cccs3)CC2)c(OC)c1OC,-2.2%,-34.0*,-2.8,4.7,-13.1,-86.1*
COc1ccc(OC)c(NC(=O)Nc2cccc(Cn3cccn3)c2)c1,?,-35.8*,-9.9,-0.3,4.7,-23.2
CCOc1ccccc1-c1nc(-c2cc3ccccc3nc2OC)no1,-10.4%,-13.0,0.3,1.8,34.2*,28.0
CC1CCCN(S(=O)(=O)c2ccc3c(c2)CCN3C(=O)CCC(=O)O)C1 (stereo not given),·,-6.0,2.5,2.0,14.5,·
COc1ccc(S(=O)(=O)NCC(c2ccc(N(C)C)cc2)N2CCc3ccccc32)cc1F (stereo not given),·,13.0,-0.7,-1.3,-17.3,·
NC(=O)[C@@H]1CC2(CC(c3cccc(NC(=O)COc4ccc(Cl)cc4)c3)=NO2)CN1C(=O)COc1ccc(Cl)cc1 (stereo not given in full),?,24.3,-1.2,1.4,-12.9,-9.0
O=C(Nc1ccccc1Oc1ccccc1)[C@@H]1O[C@H](CO)[C@H](O)[C@H](O)[C@H]1O,·,·,·,·,-33.4,-162.1*
CCOc1ccc(-c2c(C)nn3c(C)c(C(=O)NCc4ccc(C)o4)cnc23)cc1OCC,·,-33.6*,-7.5,5.5,2.6,·
CCOc1ccc2oc(C(=O)NNC(=O)c3csc(N4CCOCC4)n3)c(C)c2c1,-2.2%,-38.4*,-16.8,1.7,3.4,1.9
CCN(CC)S(=O)(=O)c1ccc(NCCCn2ccnc2)c([N+](=O)[O-])c1,-0.5%,-7.2,1.5,0.2,3.8,4.7
O=C1OCC2=C1C(c1cccc(Cl)c1)CC(=O)N2c1ccc(C(F)(F)F)cc1 (stereo not given),·,0.9,-4.6,-1.5,-5.7,·
Cc1cc(/C=N/O)c(C)n1-c1ccc(Br)cc1,5.3%,8.3,-12.8,1.2,-12.2,-12.7
Cc1ccccc1C(=O)Nc1ccnn1C1CCN(C(=O)c2ccoc2)CC1,2.6%,-44.5*,-4.7,3.6,-5.6,0.9
COc1ccccc1C(=O)COC(=O)C(NC(=O)Cc1ccccc1)C(C)C (stereo not given),0.4%,·,·,·,-4.6,1.8
SMILES,Chronic BCR inh,D1 antagonist,D1 potentiator,D1 agonist,D3 ag,D3 antag
O=C(c1ccc2c(c1)N(Cc1ccc(F)cc1)C(=O)c1ccccc1S2(=O)=O)N1CCCCCC1,·,7.6,3.8,8.3,-10.7,·
CC1=CC(=O)C=C(C)C1=NOc1ccccc1[N+](=O)[O-],?,-66.1*,-1.6,-0.3,1.0,-0.8
O=C(CSc1nccc(=O)[nH]1)Nc1ccc2c(c1)OCCO2,?,-57.8*,-0.8,0.5,-8.5,0.0
Cc1c(C(=O)N2CCCC2)oc2c1-c1nn(CC(=O)NCc3ccccc3F)cc1CC2,·,3.8,-4.3,-0.4,2.2,·
COc1ccc(CNS(=O)(=O)CCNCc2ccccc2OC)cc1,·,·,·,·,-28.0,-9.4
CCN(CC)Cc1nc2nc(Cl)c(Cl)nc2[nH]1,·,·,·,·,-7.4,10.7
COCCCNC(=O)c1cnc2sc(N3CCCCCC3)nn2c1=O,·,-0.4,-9.4,1.2,12.1,·
CCOC(=O)c1c(-c2ccccc2)oc2ccc(O)cc12,10.3%,6.8,3.1,1.9,6.9,2.9
O=C(c1ccccc1)c1ccccc1C(=O)N1CCCC1,·,-8.5,-0.8,0.2,-2.6,-50.2*
Clc1ccc(CN2CCCCCCC2)cc1Cl,-3.3%,-2.7,-3.1,1.6,-1.0,-90.5*
O=C1c2ccccc2C(=O)N1CCC#C/C=C1\c2ccccc2C(=O)N1c1ccccc1,·,·,·,·,-4.1,-9.1
CCN1CCN(C(=O)c2ccc3c(c2)N(Cc2ccccc2F)C(=O)c2ccccc2S3(=O)=O)CC1,-2.2%,6.0,-0.6,-0.7,-17.6,-61.0*
CC(Cc1cccnc1)NC(=O)c1cc(COc2ccc(F)cc2Cl)on1 (stereo not given),?,-33.6*,-9.8,9.8,-15.1,0.6
COc1cc(C(=O)NC2CCN(Cc3ccccc3)CC2)cc(Cl)c1OC,-1.8%,-1.2,-8.4,9.1,-19.1,-99.0*
Cc1ccc(CN2C(=O)c3ccccc3CC2(C)C(=O)NC2CCCCC2)cc1 (stereo not given),·,7.1,-4.2,0.9,0.6,·
CCOc1ccc(CCNC(=O)C(C)N2C(=O)CC(C)(C)Sc3ccccc32)cc1 (stereo not given),-5.5%,-0.6,-9.2,38.4*,-11.2,11.6
O=C(NNC(=S)NC(=O)c1ccc(Br)cc1)c1ccc([N+](=O)[O-])cc1,?,-3.9,-0.5,10.4,1.6,21.0
CCOc1ccc2nc(NC(=O)c3cc(=O)c4ccc(C)cc4o3)sc2c1,·,7.6,-1.2,1.8,2.9,·
Nc1c(C(=O)C2CC2)sc2nc(-c3ccccc3)cc(C(F)(F)F)c12,6.1%,20.8,-3.5,66.5*,-5.0,-5.2
O=C(N=C1SCC(=O)N1c1ccccc1Cl)c1ccco1,-2.9%,-32.5*,-12.9,7.1,3.6,39.8
COc1ccc2nc(N3CCC(C)CC3)c(C#N)cc2c1,?,6.7,0.3,16.4,1.2,5.4
O=C1/C(=C/c2ccccc2)CCCc2ccccc21,0.3%,-10.6,-3.2,2.3,-2.7,-10.7
Oc1ccccc1-c1cc(-c2ccc(F)cc2)n[nH]1,?,-23.5,-3.4,0.3,2.2,3.3
CC(OC(=O)/C(C#N)=C/c1ccc(N(C)C)cc1)C(=O)NCc1ccco1 (stereo not given),5.7%,-9.9,1.2,35.0*,·,·

# Screening data deposited in PubChem BioAssay by National Center for Advancing Translational Sciences (NCATS).
